Experimental findings from PubChem BioAssay are described below.

Values joined by “and” are separate entries in the source; they are usually repeats but may differ in a detail not shown here. Identical values can stand only once. For part of these data: Entries with a potency or affinity are not part of this list. Active and inactive are the calls of the source. Unless noted, how the calls were made is not given here.

Test [1] relates to Aerobactin synthetase IucA (Klebsiella pneumoniae). The experiment in a line: inhibition of K. pneumoniae IucA enzyme – biochemical, Tocris library, absorbance (AID 1345561).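 Further: 100% = enzyme without compound and 0% = no enzyme.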 Conditions: purified IucA enzyme assay, absorbance (OD) read-out; stronger effect = lower value;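 tested at 8 µM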.
Test [2] concerns Aerobactin synthetase IucA (Klebsiella pneumoniae hvKP1). Put plainly: IucA enzyme inhibition, primary screen, biochemical, Spectrum library (AID 1346200).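 Further: 100% = wells without compound and 0% = wells lacking enzyme.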 The following applies: malachite green pyrophosphate, A620, at 8 µM, stronger effect = lower value.
A short description of test [3]: viability loss with induced miR-34 in A549 – imaging, A549 dox-inducible miR-34, nuclei and caspase counts, primary screen (AID 1347080;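 active means compounds whose cell count with miR-34 switched on is under 0.7 times the count with it off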). Conditions: A549 miR-34 inducible, Hoechst nuclei count, 48 h.
Test [4] deals with Mitogen-activated protein kinase 7 (Homo sapiens) (UniProt Q13164). The experiment in a line: Gal4-ERK5 driven luciferase induction – cell-based, HTS, primary screen (AID 1508626;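 active means luciferase signal above three times the same-plate solvent-only control wells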;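 further: luciferase driven by Gal4-ERK5 fusion binding five Gal4 sites before minimal TATA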). Conditions: HeLa Gal4-ERK5 transactivation, 18 h, at 5 µM, stronger effect = higher value.
The nature of test [5]: galactose survival enhancers in mitochondrial complex I cybrids – cell-based, galactose medium, ATP luminescence, primary screen (AID 1645843;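 active means z-score of at least 1.8 in each of two replicates, scored against plate mean and spread of sample wells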;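 further: positive z means more ATP and so rescue of galactose-driven cybrid death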). The following applies: complex I mutant cybrid cells, 72 h, stronger effect = higher value.
Test [6] in a line: blockers of polyQ-driven CASP3 activation – cell-based (AID 1583). The following applies: polyglutamine-induced caspase-3 activation, cell assay; stronger effect = higher value;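 tested at 10 µM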.
Test [7] in a line: yeast 75Q aggregation reduction – 75Q-TubU reporter (AID 1593). Conditions: Yeast 75Q polyglutamine aggregation reporter.
A short description of test [8]: restoration of touch response, mutant HTT neurons – whole organism, C. elegans mechanosensory neurons, N-terminal huntingtin (AID 1599). The following applies: C. elegans polyQ-huntingtin mechanosensory neurons, stronger effect = higher value.
Test [9] can be described thus: blockers of cytochrome c efflux from mitochondria – biochemical, purified mitochondria (AID 1603).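 Further: mouse liver mitochondria challenged with calcium chloride; signal normalized to the plate average as 100%.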 The following applies: stronger effect = lower value.
Test [10] is described as follows: polyglutamine aggregate formation blockers (AID 1604). The following applies: polyglutamine-induced protein aggregation inhibition assay; stronger effect = higher value; tested at 2.5 µM.
The nature of test [11]: glutamate transport activators, MN-1 cells, MN-1 cell line (AID 1612).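 Further: tested at 1 µM final; 0% = mean of DMSO vehicle wells on each plate; positive means more glutamate uptake than control and negative means less.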 Conditions: MN-1 motor neuron cells, stronger effect = higher value.
Test [12] can be described thus: 75Q-TubH aggregate inhibition, S. cerevisiae, yeast (AID 1616). Conditions: S. cerevisiae 75Q-TubH polyglutamine aggregation suppression; stronger effect = higher value.
Test [13] can be described thus: P. berghei load reduction in hepatocytes – cell-based, HepG2, luciferase luminescence, HepG2 viability, primary screen (AID 624349; in the data active means parasite load remaining mostly below about 12%, no sharp cut-off; inactive means mostly above about 10%;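 further: 100% = mean of DMSO negative control wells on the same plate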). The following applies: P. berghei liver stage in HepG2, luciferase luminescence, concentration not given here; parasite load remaining: stronger effect = lower value; viability: measured here: HepG2 viability without parasites.
Test [14] is described as follows: EMT-state selective cytotoxicity in co-culture – imaging, PC-3E GFP, TEM4-18 mCherry, primary screen (AID 1345086;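 active means compounds killing one labelled cell type while sparing the other, by normalised counts and ratio limits, not self-fluorescent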;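 on all read-outs here: cells exposed to compound for 72 h before imaging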;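 on red/green cell ratio (normalised): normalised mesenchymal count divided by normalised epithelial count so high means epithelial killing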). Conditions: PC-3E GFP / TEM4-18 mCherry co-culture, imaging cell counts, at 1 µM; for red/green cell ratio (normalised): actives lie on both sides.
A short description of test [15]: MELAS cybrid and Rieske KO viability enhancers – cell-based, MELAS cybrids, Rieske KO mouse fibroblasts, CellTiter-Glo, primary screen (AID 1508586;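 active means mean z-score across replicates of 1.96 or higher in either the MELAS or the Rieske mutant cell line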;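 further: z relative to plate mean and SD of compound and empty wells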). Conditions: low glucose. Background: Cellular ATP, detected with luciferase, serves as a proxy for viable cell number.
Test [16] is described as follows: compounds altering circadian rhythm period length – cell-based, LOPAC library, luminescence reporter (AID 2774).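 Further: values are relative to mean of DMSO wells on each plate.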 Conditions: circadian reporter cells, at 7 µM, actives lie on both sides.
Test [17] relates to Hepatitis C virus NS3 helicase. Put plainly: blockers of NS3h binding to ssDNA – biochemical, fluorescence polarization, LOPAC1280 library, primary screen (AID 687035; in the data active means inhibition above about 37%). Conditions: Purified HCV NS3 helicase, Cy5-dT15 ssDNA binding fluorescence polarization; stronger effect = higher value; concentration not given here.
Test [18] can be described thus: compounds altering Cy5-DNA-NS3h complex signal – biochemical, LOPAC1280, artefact control for HCV NS3 helicase inhibitor project (AID 687037). Conditions: Cy5-DNA-NS3h complex fluorescence interference counterscreen. On the technique in general: A counterscreen serves to expose hits that act by an unwanted route or on another target.
Test [19] in a line: blockers of cellular phospholipid synthesis – cell-based, LOPAC library, screen 4, primary screen (AID 1347384). The following applies: animal cells, phospholipid biosynthesis inhibition screen; at 10 µM.
[20] abbreviates: stronger effect = lower value, cell number ratio, induced over uninduced.
The mark [21] stands for this setting: measured here: relative caspase fold change +Dox/-Dox.
[22] abbreviates: measured here: total cells with miR-34 induction, stronger effect = lower value.
Setting [23] is: measured here: total cells without miR-34 induction.
Where [24] appears, read: measured here: epithelial PC-3E GFP cell survival.
Where [25] appears, read: measured here: mesenchymal TEM4-18 mCherry cell survival.

Sequence of Mitogen-activated protein kinase 7 (Homo sapiens) (Q13164 whole entry, looked up, the tested form may be a part): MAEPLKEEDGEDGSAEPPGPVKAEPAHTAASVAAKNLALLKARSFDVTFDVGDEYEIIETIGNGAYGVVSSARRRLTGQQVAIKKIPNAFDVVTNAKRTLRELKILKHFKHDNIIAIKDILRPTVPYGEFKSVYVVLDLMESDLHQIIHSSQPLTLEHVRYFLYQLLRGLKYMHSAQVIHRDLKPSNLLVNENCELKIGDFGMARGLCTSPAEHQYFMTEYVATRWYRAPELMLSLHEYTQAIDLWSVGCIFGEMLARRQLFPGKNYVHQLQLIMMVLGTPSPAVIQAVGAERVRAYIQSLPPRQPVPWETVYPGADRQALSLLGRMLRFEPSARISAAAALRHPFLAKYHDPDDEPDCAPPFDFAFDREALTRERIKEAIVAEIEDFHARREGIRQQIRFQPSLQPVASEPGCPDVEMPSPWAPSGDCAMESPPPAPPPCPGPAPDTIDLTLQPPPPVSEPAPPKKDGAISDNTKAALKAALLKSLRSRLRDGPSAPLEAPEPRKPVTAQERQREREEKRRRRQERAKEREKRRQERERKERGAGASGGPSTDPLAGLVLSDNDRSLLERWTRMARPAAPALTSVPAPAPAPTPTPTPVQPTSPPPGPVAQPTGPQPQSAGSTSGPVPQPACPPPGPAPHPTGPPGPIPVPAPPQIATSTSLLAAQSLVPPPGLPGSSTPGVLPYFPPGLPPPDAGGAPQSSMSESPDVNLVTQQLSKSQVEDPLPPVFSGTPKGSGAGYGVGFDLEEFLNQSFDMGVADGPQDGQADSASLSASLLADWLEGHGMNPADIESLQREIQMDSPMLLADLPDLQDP

On to `Cc1ccc(C[N+](C)(C)C)o1`, for which the remaining activity – broadly, the signal under treatment as a percentage of the control signal – in test [1] is 126% (inactive). In test [2], the activity remaining is 106% (inactive). Besides, the fold change in test [3] (setting [20]) is 0.971 (inactive); in [3] (setting [21]), 0.883. The cell count in test [3] (setting [22]) was determined as 9440; in test [3] (setting [23]), 9720. In test [4], the luciferase signal was 100 AU (inactive). Besides, the z-score in test [5] is 0.545 (inactive).

In the case of `C[C@]12CCC(=O)C=C1CCC1C2CC[C@@]2(C)C1CC[C@@H]2O` (some centres undefined), in test [6], the inhibition (as a rule, the drop in the measured response relative to a control, in per cent) was -4.21%. The score in test [7] is -1.11. For the same compound, in [8], the rescue above control was 4.25. In addition, the cytochrome c release ratio in [9] worked out at 1.03. For the same compound, in test [10], the inhibition of aggregation was -1.96%. The compound further returned a glutamate uptake change in [11] of 18.8%. The same compound returned an aggregation suppression score in test [12] of -0.43. Further, the parasite load remaining in [13] was 68.4% (inactive). Further, in test [13], the viability (as a rule, a read-out of living cells in per cent, often relative to untreated cells) came out at 110%. For the same compound, in [14], the red/green cell ratio (normalised) was 1.12 (inactive). Besides, the figures for the normalised cell number in test [14] (setting [24]) and in test [14] (setting [25]) were 0.76 and 0.85, respectively. Moreover, the fold change in [3] (stronger effect = lower value) is 0.943 (inactive); in test [3] (setting [21]), 2.07. Also, the cell count in test [3] (setting [22]) came out at 10700; in test [3] (setting [23]), 11300.

In the case of `C=CC[C@]1(O)CCC2C3CCC4=CC(=O)CCC4=C3C=C[C@@]21C` (some centres undefined), in test [13], the parasite load remaining is 26.4% (inactive). The viability in test [13] came to 98.9%. Moreover, the red/green cell ratio (normalised) in test [14] is 0.86 (inactive). The normalised cell number in test [14] (setting [24]) was found to be 0.92; in test [14] (setting [25]), 0.79. The fold change is 0.89 (inactive) in test [3] (stronger effect = lower value) and 1.39 in test [3] (setting [21]). For the same compound, the cell count worked out at 10300 in test [3] (setting [22]) and 11500 in test [3] (setting [23]).

Take `CN1c2ccccc2C(NCCCCCCC(=O)O)c2ccc(Cl)cc2S1(=O)=O` (centres undefined): the remaining activity in test [1] is 117% (inactive). The fold change in [3] (stronger effect = lower value) is 0.955 (inactive) and 0.9 (inactive); in test [3] (setting [21]), 0.36 and 0.634. The cell count in test [3] (setting [22]) is 7100 and 7840; in test [3] (setting [23]) it was 7430 and 8710. Besides, the z-score in test [15] (MELAS cybrid survival, CellTiter-Glo 48 h, stronger effect = higher value) was -0.117 (inactive); in [15] (Rieske KO mouse fibroblast survival, CellTiter-Glo 72 h), 0.00377; in test [5], 0.255 (inactive).

In the case of `CN(C)CCN(C)CCc1ccc(Cl)c(Cl)c1`, the remaining activity in test [1] was 102% (inactive). The fold change was 0.927 (inactive) in [3] (setting [20]) and 0.848 in test [3] (setting [21]). Moreover, the cell count came out at 8600 in [3] (setting [22]) and 9270 in [3] (setting [23]). Also, in test [5], the z-score is -0.285 (inactive).

Consider `Cc1o[nH]c(=O)c1CC(N)C(=O)O` (centres undefined), for which the period change in test [16] was -0.03 h (inactive). Besides, the inhibition in test [17] was -4% (inactive). For the same compound, the fluorescence ratio (interference) in test [18] was 0.9 (inactive). Besides, the remaining activity in test [1] was 111% (inactive) and 121% (inactive). The fold change was 0.968 (inactive) and 0.976 (inactive) and 0.969 (inactive) in test [3] (setting [20]); 1.08 and 0.707 and 0.956 in test [3] (setting [21]). Also, the cell count in [3] (setting [22]) was 10200 and 8490 and 9480; in [3] (setting [23]) it was 10500 and 8700 and 9780. In test [19], the compound was called inactive. Besides, the z-score in [5] is 0.295 (inactive) and -0.475 (inactive) and -0.075 (inactive).

Regarding `C[C@H](N)Cc1cnc[nH]1`, the remaining activity in test [1] was 92.3% (inactive). Also, the results for the fold change in [3] (setting [20]) and in test [3] (setting [21]) were 0.997 (inactive) and 1.13, respectively. Besides, the cell count in test [3] (setting [22]) turned out to be 9180; in test [3] (setting [23]), 9200. For the same compound, in test [5], the z-score was 0.12 (inactive).

Turning to `CCCCCCC[n+]1ccc(-c2cc[n+](CCCCCCC)cc2)cc1`, the remaining activity in test [1] is 77% (inactive). Further, the fold change is 1.13 (inactive) in test [3] (setting [20]) and 1.23 in [3] (setting [21]). For the same compound, the cell count turned out to be 1940 in test [3] (setting [22]) and 1710 in test [3] (setting [23]). Further, in test [5], the z-score is -1.1 (inactive).
